Data taken from PubChem BioAssay (Tox21).
Inconclusive results are not listed. Active and inactive are the calls of the source. Unless noted, calls follow the shape of the dose curve; as a rule, active = well fitted curve in the direction sought with a large enough effect in the repeat runs; inconclusive = weak or mixed curves; inactive = no such curve, though single readings can be large; an effect the other way counts as inactive or inconclusive.

How the values were obtained:
[1] = A CellTox Green Cytotoxicity Assay to monitor cytotoxicity in HEK293 cells - 32 hour (AID 1224881); also: nearly all actives have a fitted effect of over 40% in size; also: potency is read from the fitted curve at half-maximal effect
In short: (§1)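 Fluorescence intensity, read at 0, 8, 16, 24, 32 and 40 h of compound treatment, reflected dye binding to DNA of dead HEK293 cells; compounds (23 nL, DMSO) were added 5 h after plating cells with reagent.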

[2] = A CellTox Green Cytotoxicity Assay to monitor cytotoxicity in HepG2 cells - 0 hour (AID 1224882); also: nearly all actives have a fitted effect of over 35% in size
In short: (§2)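 Using 1536-well format, dye-containing HepG2 suspension was seeded, allowed 5 h at 37 C/5% CO2, dosed by pintool with compounds, positive and negative controls, and imaged for fluorescence across 40 h.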

[3] = A CellTox Green Cytotoxicity Assay to monitor cytotoxicity in HepG2 cells - 32 hour (AID 1224883); also: nearly all actives have a fitted effect of over 50% in size; also: potency is read from the fitted curve at half-maximal effect
In short: as §2

[4] = A CellTox Green Cytotoxicity Assay to monitor cytotoxicity in HEK293 cells - 8 hour (AID 1224884); also: nearly all actives have a fitted effect of over 35% in size; also: potency is read from the fitted curve at half-maximal effect
In short: as §1

[5] = qHTS RealTime-Glo MT Cell Viability Assay in HepG2 cells - 16 hour (AID 1224885); also: nearly all actives have a fitted effect of over 50% in size
In short: (§3)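 Viability was tracked continuously by NanoLuc luminescence from prosubstrate reduced by living HepG2 cells, at successive time points over 40 h of compound exposure. Cells with reagent were preincubated 5 h at 37 °C before compound addition.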

[6] = A CellTox Green Cytotoxicity Assay to monitor cytotoxicity in HEK293 cells - 16 hour (AID 1224888); also: nearly all actives have a fitted effect of over 35% in size; also: potency is read from the fitted curve at half-maximal effect
In short: as §1

[7] = A CellTox Green Cytotoxicity Assay to monitor cytotoxicity in HepG2 cells - 8 hour (AID 1224890); also: nearly all actives have a fitted effect of over 45% in size; also: potency is read from the fitted curve at half-maximal effect
In short: as §2

[8] = qHTS assay to identify small molecule antagonists of the estrogen receptor alpha (ER-alpha) signaling pathway using the BG1 cell line in the presence of 0.1 nM 17-beta-estradiol - cell viability counter screen (AID 1259241); also: nearly all actives have a fitted effect of over 40% in size; also: potency is read from the fitted curve at half-maximal effect
In short: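 Viability in VM7Luc4E2 cells after 22 hr compound exposure under 0.1 nM 17beta-estradiol stimulation, by CellTiter-Fluor.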

[9] = qHTS assay to identify small molecule antagonists of the androgen receptor (AR) signaling pathway using the MDA cell line in the presence of 0.5 nM R1881 - cell viability counter screen (AID 1259242); also: nearly all actives have a fitted effect of over 45% in size
In short: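 Viability of MDA-kb2 cells was multiplexed with the luciferase AR readout; after 16 hr with compounds and R1881 at 0.5 nM final, CellTiter-Fluor fluorescence was recorded.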

[10] = biological target: Androgen receptor (Homo sapiens) (UniProt P10275); experiment: qHTS assay to identify small molecule antagonists of the androgen receptor (AR) signaling pathway using the MDA cell line in the presence of 0.5 nM R1881 (AID 1259243); also: nearly all actives have a fitted effect of over 50% in size; also: potency is read from the fitted curve at half-maximal effect
Androgen receptor (Homo sapiens), sequence (P10275 whole entry, looked up): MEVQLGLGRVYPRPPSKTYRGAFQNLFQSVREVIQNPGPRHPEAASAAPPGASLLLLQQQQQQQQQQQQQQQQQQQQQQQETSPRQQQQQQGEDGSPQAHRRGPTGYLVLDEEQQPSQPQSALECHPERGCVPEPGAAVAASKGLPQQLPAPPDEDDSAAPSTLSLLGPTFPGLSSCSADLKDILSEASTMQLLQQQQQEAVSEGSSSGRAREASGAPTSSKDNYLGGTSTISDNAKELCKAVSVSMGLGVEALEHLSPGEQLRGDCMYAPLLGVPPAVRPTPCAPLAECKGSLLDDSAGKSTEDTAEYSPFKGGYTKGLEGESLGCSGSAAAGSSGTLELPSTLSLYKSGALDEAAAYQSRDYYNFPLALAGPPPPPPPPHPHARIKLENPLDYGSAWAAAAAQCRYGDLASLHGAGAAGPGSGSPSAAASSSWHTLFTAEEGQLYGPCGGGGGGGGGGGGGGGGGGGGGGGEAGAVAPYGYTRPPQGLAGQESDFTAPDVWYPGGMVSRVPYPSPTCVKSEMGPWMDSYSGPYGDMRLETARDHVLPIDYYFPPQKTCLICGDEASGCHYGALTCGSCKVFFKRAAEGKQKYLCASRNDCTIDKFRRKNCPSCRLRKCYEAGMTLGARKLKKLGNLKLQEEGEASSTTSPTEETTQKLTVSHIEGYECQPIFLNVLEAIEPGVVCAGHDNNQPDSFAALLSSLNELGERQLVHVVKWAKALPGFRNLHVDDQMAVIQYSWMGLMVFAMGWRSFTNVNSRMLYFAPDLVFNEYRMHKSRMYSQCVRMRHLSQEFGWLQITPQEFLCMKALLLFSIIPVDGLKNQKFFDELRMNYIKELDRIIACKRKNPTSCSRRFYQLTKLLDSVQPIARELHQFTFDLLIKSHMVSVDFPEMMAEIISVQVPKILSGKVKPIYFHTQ
In short: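 Reporter cells cultured without CO2 receive test chemicals, then 0.5 nM R1881 final; after 16 hr at 37C, ONE-Glo is added and light output recorded.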

[11] = biological target: Estrogen receptor (Homo sapiens) (UniProt P03372); experiment: qHTS assay to identify small molecule antagonists of the estrogen receptor alpha (ER-alpha) signaling pathway using the BG1 cell line in the presence of 0.1 nM 17-beta-estradiol (AID 1259244); also: nearly all actives have a fitted effect of over 50% in size; also: potency is read from the fitted curve at half-maximal effect
Estrogen receptor (Homo sapiens), sequence (P03372 whole entry, looked up): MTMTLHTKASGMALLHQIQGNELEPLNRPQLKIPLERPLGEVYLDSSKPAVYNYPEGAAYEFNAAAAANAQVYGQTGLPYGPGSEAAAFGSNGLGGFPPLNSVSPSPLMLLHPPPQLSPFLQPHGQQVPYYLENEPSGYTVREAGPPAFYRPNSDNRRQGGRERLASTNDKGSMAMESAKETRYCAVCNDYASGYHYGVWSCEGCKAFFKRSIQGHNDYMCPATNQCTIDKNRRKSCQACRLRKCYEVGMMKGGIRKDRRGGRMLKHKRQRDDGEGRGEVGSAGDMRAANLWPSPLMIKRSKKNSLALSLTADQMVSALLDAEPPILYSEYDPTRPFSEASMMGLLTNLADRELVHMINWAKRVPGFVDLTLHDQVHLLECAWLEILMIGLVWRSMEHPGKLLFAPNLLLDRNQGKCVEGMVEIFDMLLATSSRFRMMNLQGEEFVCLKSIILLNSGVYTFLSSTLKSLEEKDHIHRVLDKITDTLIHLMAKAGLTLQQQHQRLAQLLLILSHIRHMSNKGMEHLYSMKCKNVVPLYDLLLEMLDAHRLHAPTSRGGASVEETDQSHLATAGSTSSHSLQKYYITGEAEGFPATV
In short: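 Estradiol at 0.1 nM (final) stimulates the endogenous ER-alpha of VM7Luc4E2 cells carrying an ERE-driven luciferase; compounds are co-incubated 22 h at 37C and luciferase output quantified by luminescence.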

[12] = qHTS assay to identify small molecule HDAC inhibitors (AID 1259364);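 also: wild-type HCT-116 cells with endogenous class I/II HDAC activity; top concentration of the series differs between compounds; nearly all actives have a fitted effect of over 45% in size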
In short: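 Read-out: luminescence of HDAC-Glo I/II reagent, 30 min RT, reflecting class I/II deacetylase activity in whole HCT-116 cells pre-exposed 2 h to DMSO-dissolved compounds.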

[13] = qHTS assay to identify small molecule HDAC inhibitors - cell viability counter screen (AID 1259365); also: nearly all actives have a fitted effect of over 50% in size; also: potency is read from the fitted curve at half-maximal effect
In short: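 Cytotoxicity was gauged in wild-type HCT-116 cells after a brief 2hr treatment with DMSO-dissolved compounds at 37C and 5% CO2, using CellTiter-Glo luminescence developed for 30min at room temperature.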

[14] = qHTS assay to identify small molecule agonists of the sonic hedgehog signaling (Shh) pathway - cell viability counter screen (AID 1259366); also: nearly all actives have a fitted effect of over 50% in size; also: potency is read from the fitted curve at half-maximal effect
In short: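 Stable Gli1-Luc NIH/3T3 clone, 2,000 cells/well. Compound exposure 24hr at 37C. Read-out: CellTiter-Fluor fluorescence.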

[15] = qHTS assay to identify small molecule antagonists of the sonic hedgehog signaling (Shh) pathway - cell viability counter screen (AID 1259367); also: nearly all actives have a fitted effect of over 55% in size; also: potency is read from the fitted curve at half-maximal effect
In short: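 Using CellTiter-Fluor, viability of Gli1-Luc reporter 3T3 cells is read by fluorescence in the wells used for the Shh luciferase assay. Treatment lasts 23 hr with conditioned medium, then reagent 1 hr at 37C.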

[16] = qHTS assay to identify small molecule agonists of the sonic hedgehog signaling (Shh) pathway (AID 1259368; calls by dose curve;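 also: NIH/3T3-derived 3T3Gli1-Luc cells carrying a stable Gli1-driven firefly luciferase reporter; series mostly up to about 92 µM; nearly all actives have a fitted effect of over 15% in size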)
In short: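 A Gli1 transcriptional response element controlled firefly luciferase in 3T3Gli1-Luc cells. Compounds and a positive control were added 4 hr after plating, and cells were incubated a further 24 hr at 37 C before luminescence detection.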

[17] = qHTS RealTime-Glo MT Cell Viability Assay in HEK293 cells - 24 hour (AID 1224886); also: nearly all actives have a fitted effect of over 50% in size; also: potency is read from the fitted curve at half-maximal effect
In short: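 Viability tracked continuously by luminescence as live cells reduce a prosubstrate for NanoLuc; HEK293 cells preincubated 5 h, compound-treated at 37 C, and read at 0, 8, 16, 24, 32 and 40 h.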

[18] = qHTS RealTime-Glo MT Cell Viability Assay in HEK293 cells - 8 hour (AID 1224887); also: nearly all actives have a fitted effect of over 50% in size; also: potency is read from the fitted curve at half-maximal effect
In short: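 Viable HEK293 cells reduce a cell-permeant prosubstrate; the product diffuses out and is consumed by NanoLuc in the medium to give light. Compounds went in after a 5 h incubation and plates were read over the treatment course.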

[19] = qHTS RealTime-Glo MT Cell Viability Assay in HepG2 cells - 0 hour (AID 1224889); also: nearly all actives have a fitted effect of over 50% in size; also: potency is read from the fitted curve at half-maximal effect
In short: as §3

[20] = qHTS assay to identify small molecule phospholipidosis (PLD) inducers (AID 1259344; active = well fitted curve in the direction sought with a large enough effect; an effect the other way counts as inactive or inconclusive)
In short: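 Fluorescent phospholipid staining (LipidTOX Red) measured by automated microscopy in fixed HepG2 cells after 24 h treatment; nuclei counterstained with Hoechst 33342; amiodarone as reference inducer.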

Measured: Potency

O=C(Cl)c1ccc(Cl)cc1
not listed: [17] | [18] | [19] | [20]
inactive: all other assays above

S=C=Nc1cccc2ccccc12
active: [18] 21.7 µM | [8] 30.3 µM | [11] 19.1 µM
not listed: [5] | [10] | [14] | [15] | [20]
inactive: all other assays above

CCOC(=O)C1(c2ccccc2)CCN(CCC(C#N)(c2ccccc2)c2ccccc2)CC1
active: [10] 29.8 µM
not listed: [5]
inactive: all other assays above

CCOP(=S)(OCC)SCS(=O)(=O)CC
not listed: [12] | [17] | [18] | [20]
inactive: all other assays above

c1ccc2c(c1)OCC(C1=NCCN1)O2 (stereo unspecified)
active: [1] 19 µM | [15] 2.11 µM
not listed: [10] | [11] | [12] | [14] | [16] | [17]
inactive: all other assays above

[Hg+2].[I-].[I-]
active: [1] 21.9 µM | [3] 7.76 µM | [4] 49 µM | [17] 3.09 µM | [18] 6.16 µM | [6] 43.6 µM | [19] 24.5 µM | [7] 15.5 µM | [8] 30.6 µM | [13] 61.1 µM | [14] 2.43 µM | [15] 4.33 µM
inactive: [2] | [16]

N#Cc1ccccc1N
not listed: [5] | [16] | [20]
inactive: all other assays above
